According to PubChem BioAssay (NCATS):
Records with an inconclusive call do not appear. The source made the active and inactive calls. Unless noted, calls come from the whole dose curve; as a rule, active = well fitted curve in the direction sought with a large enough effect; inconclusive = small, poorly fitted or top-dose-only effect, or another doubt; inactive = no such curve, though single readings can be large; an effect the other way counts as inactive or inconclusive.

Tests used:
[1] = Cell Viability - LYMP2-016 (AID 984);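 note: cells exposed to compound for 24 hours at 37 °C; % is set by controls: 0 for no effect and ±100 for the full control effect; nearly all actives have a fitted effect of over 55% in size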
Procedure, shortened: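 Acute toxicity in a Coriell human lymphoblastoid line is scored as loss of intracellular ATP over 24 h of treatment in complete medium. CellTiter-Glo signal is fitted across concentrations with the Hill equation to give AC50.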

[2] = Cell Viability - LYMP2-018 (AID 985);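 note: compound exposure lasted 24 hr at 37 °C; plate controls were DMSO only for no effect and tetraoctylammonium bromide at 92 µM for full effect; nearly all actives have a fitted effect of over 50% in size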
Procedure, shortened: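 Seed 2500 lymphoblastoid cells per well, incubate 5 hr at 37 C, add compound and incubate 24 hr at 37 C, add CellTiter-Glo, wait 30 min at room temperature, then read luminescence.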

[3] = Cell Viability - LYMP1-002 - Assay at 24 hr (AID 993); note: % is set by controls: 0 for no effect and ±100 for the full control effect
Procedure, shortened: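 Acute toxicity is measured as concentration-dependent loss of cellular ATP in a human lymphoblastoid line (Coriell LYMP1-002) after 24 h treatment in complete medium. ATP is quantified by luciferase luminescence and AC50 derived by Hill modelling.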

[4] = Cell Viability - LYMP1-002 - Assay at 40 hr (AID 994);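 note: 0% = DMSO only and full inhibition = 92 µM tetraoctylammonium bromide; nearly all actives have a fitted effect of over 60% in size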
Procedure, shortened: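 Cells are plated at 2500 per well and rested 5 hr at 37 C. Compounds are added and incubated 40 hr at 37 C. CellTiter-Glo reagent is added for 30 min at room temperature before luminescence is read.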

[5] = target: Estrogen receptor (Homo sapiens) (UniProt P03372); experiment: qHTS assay for small molecule antagonists of estrogen receptor alpha signaling (AID 588513; active = well fitted curve in the direction sought with a large enough effect in the signal ratio, with a control signal flat, not every such curve was filed as active; the % refers to the signal ratio; note: % is set by controls: 0 for no effect and ±100 for the full control effect)
Sequence of Estrogen receptor (Homo sapiens) (P03372 whole entry, looked up): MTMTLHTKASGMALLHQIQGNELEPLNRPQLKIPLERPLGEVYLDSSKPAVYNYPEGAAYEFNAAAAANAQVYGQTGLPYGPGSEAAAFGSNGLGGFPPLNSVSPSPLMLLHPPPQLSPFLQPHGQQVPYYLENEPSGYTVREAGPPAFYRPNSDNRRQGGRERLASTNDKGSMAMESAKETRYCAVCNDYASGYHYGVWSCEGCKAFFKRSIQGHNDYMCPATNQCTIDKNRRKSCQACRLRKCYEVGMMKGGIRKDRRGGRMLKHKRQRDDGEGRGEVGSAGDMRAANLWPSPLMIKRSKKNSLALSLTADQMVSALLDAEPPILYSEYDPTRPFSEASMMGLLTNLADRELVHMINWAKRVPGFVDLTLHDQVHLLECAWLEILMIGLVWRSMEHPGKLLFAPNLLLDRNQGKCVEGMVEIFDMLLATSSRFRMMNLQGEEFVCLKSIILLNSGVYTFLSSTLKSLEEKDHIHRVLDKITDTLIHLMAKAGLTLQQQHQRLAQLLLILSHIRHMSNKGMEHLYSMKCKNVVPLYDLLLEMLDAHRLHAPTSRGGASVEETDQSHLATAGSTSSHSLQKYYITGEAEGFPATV
Procedure, shortened: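 Cells were plated at 5000/well and incubated 4 h at 37 C. Compounds were added as 1:2 dilution series, duplicates. 17-beta-estradiol (0.5nM final) was added for 18 h before CCF4 detection.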

[6] = target: Glucocorticoid receptor (Homo sapiens) (UniProt P04150); experiment: qHTS assay for small molecule agonists of glucocorticoid receptor signaling (AID 588532; active = well fitted curve in the direction sought with a large enough effect in the signal ratio, with a control signal flat; the % refers to the signal ratio;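 note: 100% = dexamethasone at 0.1 µM and 0% = DMSO only wells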); details: HeLa MMTV-bla, beta-lactamase ratio, agonist, 18 h; active compounds read high; percent of dexamethasone control, DMSO zero
Sequence of Glucocorticoid receptor (Homo sapiens) (P04150 whole entry, looked up): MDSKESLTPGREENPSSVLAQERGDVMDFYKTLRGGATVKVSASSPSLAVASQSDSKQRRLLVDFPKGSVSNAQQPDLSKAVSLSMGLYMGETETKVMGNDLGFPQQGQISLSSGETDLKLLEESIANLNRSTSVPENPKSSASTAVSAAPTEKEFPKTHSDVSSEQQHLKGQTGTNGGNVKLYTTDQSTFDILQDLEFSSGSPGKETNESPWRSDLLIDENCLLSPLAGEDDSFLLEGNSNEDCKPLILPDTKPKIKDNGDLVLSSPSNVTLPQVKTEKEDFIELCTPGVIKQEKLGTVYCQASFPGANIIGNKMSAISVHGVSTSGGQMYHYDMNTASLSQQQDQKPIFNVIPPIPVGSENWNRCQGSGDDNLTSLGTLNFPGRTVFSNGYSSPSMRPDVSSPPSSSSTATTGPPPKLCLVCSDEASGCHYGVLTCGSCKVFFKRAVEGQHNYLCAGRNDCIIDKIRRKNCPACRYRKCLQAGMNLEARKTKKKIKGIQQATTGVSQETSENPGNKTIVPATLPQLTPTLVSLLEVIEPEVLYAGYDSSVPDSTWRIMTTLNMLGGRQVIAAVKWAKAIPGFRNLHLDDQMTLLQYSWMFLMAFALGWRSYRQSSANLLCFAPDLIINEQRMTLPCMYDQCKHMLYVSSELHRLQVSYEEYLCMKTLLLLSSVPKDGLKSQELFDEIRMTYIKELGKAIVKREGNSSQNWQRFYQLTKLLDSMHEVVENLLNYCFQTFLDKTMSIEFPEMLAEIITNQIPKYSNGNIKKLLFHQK
Procedure, shortened: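 MMTV-bla HeLa, beta-lactamase reporter; medium with 1% charcoal/dextran-stripped FBS; cpds up to 92 uM, 18 h, 37 C; CCF4 readout 460/530 nm; Hill fit → EC50, efficacy vs 0.1 uM dexamethasone = 100%.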

[7] = target: Glucocorticoid receptor (Homo sapiens) (UniProt P04150); experiment: qHTS assay for small molecule antagonists of glucocorticoid receptor signaling (AID 588533; active = well fitted inhibition curve with a large enough effect in the signal ratio, with a control signal flat, not every such curve was filed as active; the % refers to the signal ratio;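 note: cells stimulated with 2 nM dexamethasone as agonist; potency is the fitted concentration of half-maximal effect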)
Procedure, shortened: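 Antagonist-mode qHTS: compound titrations added to GRE-bla HeLa cells, then dexamethasone 2 nM final; 18 h, 37 C. CCF4 FRET fluorescence normalized to dexamethasone and DMSO; IC50 from Hill fit.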

[8] = target: Thyroid hormone receptor beta (Homo sapiens) (UniProt P10828); experiment: qHTS assay for small molecule antagonists of thyroid hormone receptor beta signaling (AID 588547; active = well fitted inhibition curve with a large enough effect in the signal ratio, with a control signal flat, not every such curve was filed as active; the % refers to the signal ratio;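 note: cells stimulated with 0.4 nM T3 agonist during compound exposure; series mostly up to about 77 µM; % is set by controls: 0 for no effect and ±100 for the full control effect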); details: TR-UAS-bla HEK293, beta-lactamase ratio, antagonist mode, 18 h
Sequence of Thyroid hormone receptor beta (Homo sapiens) (P10828 whole entry, looked up): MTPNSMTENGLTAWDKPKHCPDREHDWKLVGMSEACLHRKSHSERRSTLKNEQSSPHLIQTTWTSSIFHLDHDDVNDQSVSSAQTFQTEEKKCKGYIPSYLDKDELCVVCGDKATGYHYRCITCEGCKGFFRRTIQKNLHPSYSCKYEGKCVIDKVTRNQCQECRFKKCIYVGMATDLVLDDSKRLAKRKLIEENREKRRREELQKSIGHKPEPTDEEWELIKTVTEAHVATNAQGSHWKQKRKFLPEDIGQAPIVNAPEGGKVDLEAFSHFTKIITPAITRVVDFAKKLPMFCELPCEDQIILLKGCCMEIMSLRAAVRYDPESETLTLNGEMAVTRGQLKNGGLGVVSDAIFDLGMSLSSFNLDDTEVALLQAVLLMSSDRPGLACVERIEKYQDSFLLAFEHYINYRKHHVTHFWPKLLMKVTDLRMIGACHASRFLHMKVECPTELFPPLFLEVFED
Procedure, shortened: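 TR-UAS-bla GripTite HEK293 cells in 2% charcoal/dextran FBS medium were preincubated 4 h at 37 C, given compound (0.59 nM to 92 uM) plus 0.4 nM T3 (final) for 18 h, then CCF4 for 2 h at RT; Hill fit gave IC50.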

[9] = target: Voltage-gated inwardly rectifying potassium channel KCNH2 (Homo sapiens) (UniProt Q12809); experiment: qHTS Assay for Small Molecule Inhibitors of the Human hERG Channel Activity (AID 588834);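 note: U2OS cells transduced with hERG by BacMam; top concentration of the series differs between compounds; % is set by controls: 0 for no effect and ±100 for the full control effect; lower thallium flux fluorescence means stronger hERG block; nearly all actives have a fitted effect of over 50% in size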
Sequence of Voltage-gated inwardly rectifying potassium channel KCNH2 (Homo sapiens) (Q12809 whole entry, looked up): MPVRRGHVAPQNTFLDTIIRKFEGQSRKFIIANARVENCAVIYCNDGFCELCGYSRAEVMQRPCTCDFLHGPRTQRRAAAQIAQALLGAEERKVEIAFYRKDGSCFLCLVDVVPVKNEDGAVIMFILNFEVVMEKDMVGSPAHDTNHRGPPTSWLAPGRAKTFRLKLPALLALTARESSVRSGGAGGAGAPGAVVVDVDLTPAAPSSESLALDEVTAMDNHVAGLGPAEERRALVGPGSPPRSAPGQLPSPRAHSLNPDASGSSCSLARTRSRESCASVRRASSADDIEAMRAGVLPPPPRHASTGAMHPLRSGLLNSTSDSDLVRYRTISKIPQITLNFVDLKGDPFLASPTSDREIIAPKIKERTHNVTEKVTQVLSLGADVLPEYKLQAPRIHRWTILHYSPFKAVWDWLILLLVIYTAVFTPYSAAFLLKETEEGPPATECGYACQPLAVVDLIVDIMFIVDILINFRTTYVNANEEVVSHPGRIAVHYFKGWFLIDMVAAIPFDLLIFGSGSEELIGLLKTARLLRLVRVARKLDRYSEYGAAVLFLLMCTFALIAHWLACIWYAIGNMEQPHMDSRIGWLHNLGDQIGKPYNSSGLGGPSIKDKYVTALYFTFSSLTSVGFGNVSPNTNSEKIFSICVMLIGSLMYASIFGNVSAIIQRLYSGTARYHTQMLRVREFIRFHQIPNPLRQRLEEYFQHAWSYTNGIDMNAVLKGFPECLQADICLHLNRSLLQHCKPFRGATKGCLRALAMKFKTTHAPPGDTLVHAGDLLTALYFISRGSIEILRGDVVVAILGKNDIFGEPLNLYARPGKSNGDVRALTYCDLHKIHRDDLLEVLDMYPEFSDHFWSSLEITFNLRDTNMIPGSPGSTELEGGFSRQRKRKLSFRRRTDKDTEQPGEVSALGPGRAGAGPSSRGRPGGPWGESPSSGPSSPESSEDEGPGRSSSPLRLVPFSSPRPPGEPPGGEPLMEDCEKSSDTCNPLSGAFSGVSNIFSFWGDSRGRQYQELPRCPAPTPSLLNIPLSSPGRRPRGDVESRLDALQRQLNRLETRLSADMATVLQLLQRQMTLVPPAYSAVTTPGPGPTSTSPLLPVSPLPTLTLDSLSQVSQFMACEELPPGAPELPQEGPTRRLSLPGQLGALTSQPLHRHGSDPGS
Procedure, shortened: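 Cells were infected with hERG-BacMam virus for 4 hrs at room temperature, grown overnight, then seeded at 2000/well. After dye loading and roughly 10 min compound treatment, thallium influx was triggered and fluorescence recorded.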

[10] = qHTS assay for small molecule activators of the p53 signaling pathway (AID 651743; active = well fitted activation curve with a large enough effect in the signal ratio, not every such curve was filed as active; the % refers to the signal ratio; note: series mostly up to about 92 µM; % of control where 0% means no effect); details: HCT-116 p53RE-bla, beta-lactamase FRET ratio, 16 h; activation: active compounds read high
Procedure, shortened: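 Agonist-mode quantitative HTS in HCT-116 cells carrying a p53-response-element beta-lactamase reporter; 16 h compound treatment at 37 C, then FRET substrate loading for 2 h at room temperature and fluorescence read.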

[11] = qHTS assay for small molecule activators of the nuclear factor-kappa B (NF-kB) signaling pathway (AID 651749; active = well fitted activation curve with a large enough effect in the signal ratio; the % refers to the signal ratio; note: series mostly up to about 77 µM; % of control where 0% means no effect); details: NF-kB-bla ME-180 cells, beta-lactamase FRET ratio, 16 h; active compounds read high
Procedure, shortened: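 Human ME-180 cervical cells with an NF-kB-bla construct; compounds added via 23 nL pin transfer, DMSO as vehicle; incubation 16 hr. Reporter activity measured by FRET disruption.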

[12] = qHTS assay for small molecule disruptors of the mitochondrial membrane potential - 1 hr assay (AID 651754; calls by dose curve; note: potency is the fitted concentration of half-maximal effect; nearly all actives have a fitted effect of over 35% in size)
Procedure, shortened: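 Loss of mitochondrial potential shifts the cationic dye from red mitochondrial aggregates to green cytoplasmic monomers. Cells (HepG2) are treated with compound for 1 hr before a 30 min dye incubation at 37C.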

[13] = target: Tumor necrosis factor (Homo sapiens) (UniProt P01375); experiment: qHTS assay to identify small molecules that stimulate Tumor Necrosis Factor-alpha (TNF-alpha) secretion (AID 651757; active = well fitted curve in the direction sought with a large enough effect in the signal ratio; the % refers to the signal ratio; note: 0% is about no effect)
Sequence of Tumor necrosis factor (Homo sapiens) (P01375 whole entry, looked up): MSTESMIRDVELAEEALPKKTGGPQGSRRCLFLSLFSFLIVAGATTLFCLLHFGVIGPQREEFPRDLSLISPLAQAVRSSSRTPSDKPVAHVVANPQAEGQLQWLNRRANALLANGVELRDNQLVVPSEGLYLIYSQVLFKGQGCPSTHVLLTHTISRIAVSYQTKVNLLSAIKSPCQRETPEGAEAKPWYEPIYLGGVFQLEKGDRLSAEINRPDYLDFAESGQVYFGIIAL
Procedure, shortened: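 Human monocytic THP-1 cells are plated, treated with compound and held at 37 C for 17 hrs. Labeled anti-TNF-alpha antibody mixture is then added; after 3 hr at room temperature, TR-FRET signal reports secreted TNF-alpha.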

[14] = qHTS assay to identify small molecules that stimulate interleukin-8 (IL-8) secretion (AID 651758; active = well fitted activation curve with a large enough effect in the signal ratio; the % refers to the signal ratio; note: 0% is about no effect)
Procedure, shortened: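 Quantitative HTS in THP-1 monocytic cells at 2000 cells per well, with 16 hrs compound incubation at 37 C. IL-8 in the medium was then quantified by HTRF immunoassay, read after 1-3 hrs at room temperature.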

[15] = qHTS assay for environmental chemicals that activate the Aryl hydrocarbon Receptor (AhR) signaling pathway (AID 651777); details: 1A2-DRE human hepatoma cells, luciferase, 24 h; activation: active compounds read high; note: potency is the fitted concentration of half-maximal effect; nearly all actives have a fitted effect of over 15% in size
Procedure, shortened: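 Reporter gene assay: hepatoma cells with DRE/CYP1A2-luciferase, 24 hr compound incubation at 37 C, 5% CO2, luminescence after One-Glo (30 min, RT).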

[16] = target: Peroxisome proliferator-activated receptor alpha (Homo sapiens) (UniProt Q07869); experiment: qHTS assay for small molecule agonists of the peroxisome proliferator-activated receptor alpha (PPARalpha) signaling pathway (AID 651778); details: PathHunter PPARalpha complementation, chemiluminescence, 6 h; max response: active compounds read high; note: % of control where 0% means no effect
Sequence of Peroxisome proliferator-activated receptor alpha (Homo sapiens) (Q07869 whole entry, looked up): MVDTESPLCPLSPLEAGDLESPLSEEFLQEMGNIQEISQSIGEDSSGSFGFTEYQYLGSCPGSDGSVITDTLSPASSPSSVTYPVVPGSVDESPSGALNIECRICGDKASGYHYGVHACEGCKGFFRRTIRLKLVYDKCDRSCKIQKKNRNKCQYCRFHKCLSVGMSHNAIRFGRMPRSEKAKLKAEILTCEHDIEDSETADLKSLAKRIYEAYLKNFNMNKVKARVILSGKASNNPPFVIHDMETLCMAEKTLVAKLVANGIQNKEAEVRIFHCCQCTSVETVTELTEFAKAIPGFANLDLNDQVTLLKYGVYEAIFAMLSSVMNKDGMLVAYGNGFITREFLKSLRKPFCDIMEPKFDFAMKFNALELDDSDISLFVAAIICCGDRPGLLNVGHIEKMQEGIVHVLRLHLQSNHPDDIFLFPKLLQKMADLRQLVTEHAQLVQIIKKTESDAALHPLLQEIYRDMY
Procedure, shortened: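 Cells plated at 2,000/well and held overnight at 37 C, 5% CO2, then compound added by pin tool for 6 hr; after PathHunter detection reagent and 60 min at room temperature, chemiluminescence from enzyme complementation was read.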

[17] = target: Nuclear receptor ROR-gamma (Homo sapiens) (UniProt P51449); experiment: qHTS assay for small molecule antagonists of the retinoid-related orphan receptor gamma (ROR-gamma) signaling pathway (AID 651802);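 note: CHO cells with doxycycline-induced ROR-gamma expression; series mostly up to about 92 µM; % is set by controls: 0 for no effect and ±100 for the full control effect; nearly all actives have a fitted effect of over 60% in size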
Sequence of Nuclear receptor ROR-gamma (Homo sapiens) (P51449 whole entry, looked up): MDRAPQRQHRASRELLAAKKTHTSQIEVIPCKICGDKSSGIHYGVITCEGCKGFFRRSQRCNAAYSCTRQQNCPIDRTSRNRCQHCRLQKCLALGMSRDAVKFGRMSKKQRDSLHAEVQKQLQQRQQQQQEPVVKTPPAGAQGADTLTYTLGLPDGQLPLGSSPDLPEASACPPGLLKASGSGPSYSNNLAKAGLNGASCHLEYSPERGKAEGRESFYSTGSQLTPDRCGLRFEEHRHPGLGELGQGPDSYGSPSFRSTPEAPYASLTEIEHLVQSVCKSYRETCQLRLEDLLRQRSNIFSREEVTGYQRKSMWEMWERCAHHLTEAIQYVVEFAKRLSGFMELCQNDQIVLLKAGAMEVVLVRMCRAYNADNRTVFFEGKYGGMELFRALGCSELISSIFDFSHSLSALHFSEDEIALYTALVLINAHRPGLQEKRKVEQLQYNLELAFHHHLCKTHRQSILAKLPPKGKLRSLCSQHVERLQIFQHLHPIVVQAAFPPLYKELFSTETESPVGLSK
Procedure, shortened: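 Steps: cells dispensed; compound or DMSO transferred by pin tool; doxycycline added to induce the ROR response element-driven luciferase; plates held 16hr at 37C; ONE-Glo added and luminescence measured.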

[18] = qHTS assay for small molecule antagonists of the retinoid-related orphan receptor gamma (ROR-gamma) signaling pathway - cell viability counter screen (AID 720652; active = well fitted curve in the direction sought with a large enough effect in the repeat runs; an effect the other way counts as inactive or inconclusive;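 note: CHO reporter cells with doxycycline-induced ROR-gamma expression; series mostly up to about 92 µM; compound exposure lasted 16 hr before ATP read; % is set by controls: 0 for no effect and ±100 for the full control effect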)
Procedure, shortened: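 Steps: seed CHO cells bearing TET-inducible ROR and ROR response element-luciferase; rest 5 hr at 37 C; add compound, then doxycycline; incubate 16 hr; add CellTiter-Glo and read luminescence as ATP-based viability.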

[19] = qHTS assay for small molecule agonists of the antioxidant response element (ARE) signaling pathway measured by Nrf2-dependant transcriptional activity - cell viability counter screen (AID 720653; active = well fitted curve in the direction sought with a large enough effect in the repeat runs; an effect the other way counts as inactive or inconclusive; note: % is set by controls: 0 for no effect and ±100 for the full control effect); details: ARE-bla HepG2 viability, CellTiter-Glo ATP luminescence, 16 h; max response: active compounds read low
Procedure, shortened: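 ARE-bla HepG2 cells (2,000/well) rested 5 hrs at 37C/5% CO2, then exposed to compounds in DMSO for 16 hrs. Viability was read in the same wells as intracellular ATP by luminescence, 30 min at room temperature after reagent addition.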

[20] = qHTS assay for cell viability of HEK293 cells (AID 743288); details: ATP luminescence (CellTiter-Glo), 18 h; max response: active compounds read low; note: % is set by controls: 0 for no effect and ±100 for the full control effect; nearly all actives have a fitted effect of over 50% in size
Procedure, shortened: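 Quantitative high-throughput screen: compounds were pinned onto parental HEK293 cells (2,000 per well) after a minimum 5 h settling at 37 C, incubated 18 h at 37 C, and intracellular ATP measured by luciferase luminescence.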

[21] = qHTS assay for cell viability of the p53RE-bla HCT-116 cell line (AID 743292); note: % is set by controls: 0 for no effect and ±100 for the full control effect; nearly all actives have a fitted effect of over 55% in size
Procedure, shortened: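 ATP-based luminescence, 16 h compound exposure at 37 C, p53RE-bla HCT-116 cells at 4,000/well.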

O=C(O)c1cc(N=Nc2ccc([N+](=O)[O-])cc2)ccc1O
active: Potency [7] 10 µM | Potency [12] 37.6 µM | Potency [15] 4.47 µM
inactive: Potency [1] | Potency [2] | Potency [3] | Potency [4] | outcome [5] | activation [6] -18.2% | activity change % (negative = inhibition) [8] 12.8% | Potency [9] | activation [10] -5.24% | activation [11] -2.01% | Potency [13] | Potency [14] | max response [16] -12.2% | Potency [17] | Potency [18] | max response [19] -5.1% | max response [20] 6.02% | Potency [21]
